# Measured values: ChEMBL document CHEMBL3988442, “University of Dundee, Small-Polar-MMV Screening Library” (2021)
# Screen size: about 48,000 compounds; about 13,000 (27%) showed an effect of 50% or more. The list shows a part of the results.
# Tested on: Wolbachia pipientis
# Test: Anti-Wolbachia Cell-Based Screen
# Type: functional
# Design: scale not given: in the data most compounds retested in dose-response had high values
# Settings: 5 µM
row,Structure (SMILES),Percent Effect
1,CC(=O)N1CCC(c2ccnc(Nc3cc(C(F)(F)F)ccn3)n2)C1 (stereo unspecified),158.6%
2,N#Cc1cnc(N2CCC3(CC2)OCCO3)nc1N,125%
3,CCN1CCN(C[C@@H]2CN(Cc3cnc(C(C)C)nc3)C[C@@H]2CO)CC1,-21.09%
4,c1cc(-c2ccc(CN3CCCC4(CCNC4)C3)s2)[nH]n1 (stereo unspecified),24.12%
5,FC(F)(F)c1ccc(-c2c[nH]c([C@@H]3COCCN3)n2)cc1,-4.53%
6,CNc1nc(CNC(=O)Nc2cccc(-c3nnco3)c2)cs1,-5.762%
7,Cc1c(-c2n[nH]c3c2CN(CC2CCOC2)CC3)cccc1C(F)(F)F (stereo unspecified),-2.371%
8,CC(C)C(Sc1nccn1C1CC1)C(=O)NCc1cccnc1 (stereo unspecified),93.78%
9,NC(=O)CCCNC(=O)Cc1cccc(I)c1,-16.28%
10,CC(C)c1nccn1CCCNC(=O)c1ccc(-c2cncnc2)nc1,-0.1776%
11,CN(CCc1ccccc1)C(=O)c1cccnc1OCC(F)(F)F,147.6%
12,Cn1cnnc1C1CCCN(C(=O)NCCOc2ccccc2)C1 (stereo unspecified),6.909%
13,COCCCn1ccc(NC(=O)NCCc2cccnc2)n1,-2.122%
14,CCc1c(C(=O)N2CCCC(N(C)C)C2)cnn1C(C)(C)C (stereo unspecified),105.9%
15,Cc1[nH]c2ccc(C#N)cc2c1CCNc1ncnc2c1CCNCC2,9.456%
16,CN(C)C(=O)CCCS(=O)(=O)Cc1cc(Cl)c2c(c1)OCCO2,4.566%
17,CCOCC(=O)N1CCC(c2nc(-c3cccnn3)no2)CC1,-10.28%
18,CSC1=Nc2c(cnn2-c2cccc(Cl)c2)C2=NCCCN12,101.8%
19,O=C([C@H](O)c1ccccc1)N1CCN(c2cccc(Cl)c2)C(=O)C1,-7.931%
20,O=S(=O)(CCc1ccccc1)Cc1nc(C2CC2)no1,20.48%
21,CCC(C)(C)N(C)CCOc1cccc(S(C)(=O)=O)c1,103.5%
22,Cc1cc(C(=O)CN2C(=O)c3ccccc3CS2(=O)=O)c(C)[nH]1,11.78%

row,Structure (SMILES),Percent Effect
1,CS(=O)(=O)N[C@H]1CN(C(=O)CCc2ccco2)C[C@@H]1C1CC1,-12.24%
2,CN1CCOC(CN(C(=O)CCCn2cccn2)c2nccs2)C1 (stereo unspecified),81.94%
3,Cc1cnn(CC2CCCN2C(=O)Cc2cn3ccsc3n2)c1 (stereo unspecified),12.98%
4,CC/C=C(/C)C(=O)NCc1ccnc(OC)c1,-6.401%
5,Cc1cc(-c2nn(C)c(Cl)c2CN2CC[C@@](O)(C3CCC3)[C@H](C)C2)no1,9.361%
6,Cc1noc(C(C)N2CCN(Cc3noc(C4CC4)n3)CC2)n1 (stereo unspecified),1.427%
7,COCCN1CCC(CNC(=O)C2(c3ccc(Br)cc3)CCCC2)C1 (stereo unspecified),150.6%
8,COCc1ncc(CN2CC[C@@](C)(O)[C@@H](Cc3ccccc3)C2)cn1,-1.853%
9,COc1ccc(-n2cnnc2CC2CCNCC2)cc1,-7.776%
10,CN(C)C[C@H]1C[C@@H](CO)CN(C(=O)CCc2nc(Cl)n[nH]2)C1,-2.145%
11,Fc1cnc(N2C[C@H]3CCC[C@@]3(COc3ccccn3)C2)nc1.O=C(O)C(F)(F)F.O=C(O)C(F)(F)F,-0.7444%
12,Cc1cccc(O[C@H]2COCCN(Cc3sc(C)nc3C)C2)n1,12.2%
13,CC(C)c1nccn1C1CCCN(C(=O)c2ccc(=O)n(C)n2)C1 (stereo unspecified),4.106%
14,Cc1ncc(CN(C)Cn2nc(-c3ccccc3)oc2=O)s1,56.71%
15,Cc1cccc(C(C(=O)N2CC(Oc3ccccc3F)C2)N(C)C)c1 (stereo unspecified),3.868%
16,Cc1cnc(N2CCc3onc(COc4cccnc4)c3C2)nc1,88.9%
17,COCCN1CCn2cc(CN(C)Cc3ccco3)nc2C1,6.66%
18,CCCC1CCCN(C(=O)Nc2cccnc2OC)CC1 (stereo unspecified),9.171%
19,COc1ccccc1C(=O)N1Cc2cc(C)ccc2OCC1CN(C)C.Cl (stereo unspecified),-11.9%
20,Cc1c(C)n(CC(O)CN2CCC(C)CC2)c2c(Cl)cccc12 (stereo unspecified),-13.14%
21,Cc1ccc(CNC(=O)C2CCNC(=O)C2)c(OCCC(C)C)c1 (stereo unspecified),103.9%
22,COc1ccc(NC(=O)NC(C)c2nc[nH]n2)cc1 (stereo unspecified),-2.331%

row,Structure (SMILES),Percent Effect
1,O=C(c1cccc(O)c1)N1C[C@@H](CN2CCCCC2)[C@@H](CO)C1,36.38%
2,Cc1ncc2c(n1)CN(CC(=O)N1CCc3sccc3C1)CC2,-8.865%
3,Cc1ccc2[nH]c([C@H]3CCN(CC4CCCCC4)C3)nc2c1,2.151%
4,Cc1ccccc1SC1CCN(C(=O)C2CNC(=O)N2)CC1 (stereo unspecified),2.436%
5,O=C(C1CCCOC1)N1CCCCc2ccccc21 (stereo unspecified),-3.66%
6,CC(C)S(=O)(=O)c1nnc(CCNC(=O)OC(C)(C)C)o1,16.12%
7,c1ccc(CCCC2CN(Cc3ncc[nH]3)CCO2)cc1 (stereo unspecified),98.97%
8,COc1ccc(CN(C)CC2CCCN2c2cccnn2)cc1F (stereo unspecified),12.57%
9,C=Cc1ccc(C(=O)NC2CCCc3nc(N(C)C)ncc32)cc1 (stereo unspecified),4.134%
10,CN(C)C(=O)c1ccc(N2CCC3(CCC(=O)N(CCO)C3)CC2)nc1,-10.7%
11,Cc1ccc(N2CCCN(C(=O)CC3C=CCC3)CC2)nn1 (stereo unspecified),107%
12,CCN(C(=O)c1ccc2nncn2c1)C(C)Cc1ccc(OC)cc1 (stereo unspecified),0.4912%
13,CN(CCOc1ccccc1)C(=O)Nc1cccn(C)c1=O,-7.911%
14,O=C(CN1CCS(=O)(=O)CC1)NC1CCCCc2ccccc21 (stereo unspecified),-11.03%
15,O=C(Cc1cccc(F)c1)NCCCNC(=O)c1cccc(O)c1,95%
16,CN(Cc1cnc(N)nc1)C(=O)C1CCN(C(=O)C2CCCC2)CC1,-2.189%
17,COc1ccc(F)cc1Cn1nc(C(N)=O)ccc1=O,1.725%
18,Cn1ncc(NC(=O)c2noc3c2CCCC3)c1C(N)=O,112.2%
19,CN(C)CC(=O)N1CCC2(CCN(Cc3ccccn3)C2=O)C1 (stereo unspecified),-12.92%
20,COc1cccc2c1ccn2CC(=O)Nc1nc[nH]n1,91.25%
21,Cc1nn(CC(=O)O)c(C)c1NS(=O)(=O)c1cccc2ccccc12,85.86%
22,NC(=O)COCCNC(=O)Nc1sc2ccccc2c1Cl,6.222%
